# Reference: PubChem BioAssay (NCATS)
# Inconclusive results are not listed. The source made the active and inactive calls. Calls come from the whole dose curve; as a rule, active = well fitted cell-killing curve with a large enough effect; inconclusive = small, poorly fitted or top-dose-only effect; inactive = no such curve, though single readings can be large or run the other way.
# Assay: qHTS of pediatric cancer cell lines to identify multiple opportunities for drug repurposing: Confirmatory screen for TC32 cells (AID 1347118);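 note: cells exposed to compound for 48 h before the read; nearly all actives have a fitted effect of over 65% in size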
# Details: TC32 Ewing sarcoma cells viability qHTS; series mostly up to 45.9 µM
# Description: Drug repurposing or repositioning has been offered as a strategy for drug development in oncology programs. This approach has special potential for childhood cancers and other rare or orphan diseases, where the expected return on new drug development has been a disincentive to pharmaceuticals.
# In this project we exploit the poly-pharmacology of drugs to discover new indications via phenotypic screening of a panel of 19 well-characterized cell lines derived from solid tumors seen in children and adolescents. The goal is to identify approved drugs with previously unrecognized anticancer properties that has the potential to reveal new mechanisms and biological processes involved in carcinogenesis or drug resistance. We employed a titration-based paradigm (quantitative high-throughput screening or qHTS), where all compounds were tested at multiple concentrations for their effect on cell viability. Concentration-response curves (CRCs) were derived directly from the primary screen, and both potency and efficacy values were used to identify compounds with robust bioactivity profiles. We screened the NIH Chemical Genomics Center (NCGC) Pharmaceutical Collection (NPC) and Mechanism Interrogation Plate (MIPE) small molecule collections of approved and investigational compounds against these cell lines; and measured metabolically active cells after 48 hours of compound treatment as a proxy for cell viability.
# Assay Submitter: Nathalia J. Martinez, National Center for Advancing Translational Sciences, National Institutes of Health, Rockville, MD, USA; email: natalia.martinez@nih.gov
# [1] Shen, M et al. Quantitative high-throughput phenotypic screening of pediatric cancer cell lines identifies multiple opportunities for drug repurposing. Oncotarget 2017 Dec 19;9(4):4758-4772. PMID 29435139.
# The cells were obtained from University of North Carolina (UNC), Pediatric Preclinical Testing Program (PPT), and Coriell Institute (CI).
# qHTS cell viability assay:
# Cells were assayed in growth media at a density of 500-1,000 cells/well. Five microliters of cells were dispensed into 1,536-well, white, solid-bottom, TC-treated plates (Greiner Bio One) using a multidrop dispenser and incubated at 37 degrees C, 5% CO2, under a humidified atmosphere for 5 hours. Twenty-three nanoliters of compounds and controls (neutral control DMSO or positive control bortezomib at final concentration of 2.3 uM) were subsequently transferred by Kalypsys pintool. For primary screens, the MIPE collection was tested at 11-point dilutions (final concentrations range from 0.78 nM to 46 µM) and the NPC collection at 8-point dilutions (final concentrations range from 0.59 nM to 46 µM). Compounds tested in follow-up screens were assayed at 11-point dilutions. Cells were incubated for 48 hours, followed by addition of 3 uL of CellTiter-Glo (Promega). After a 15min incubation at room temperature, samples were analyzed for luminescence intensity using a ViewLux High-throughput CCD imager equipped with clear filters.
# Potency is the fitted concentration of half-maximal effect.
row,Compound,Potency
1,CON(C)C(=O)N1N=C(c2cc(F)ccc2F)S[C@]1(CCCN)c1ccccc1,0.0117 µM (active)
2,COc1ccc2c(c1)c(C1=C(c3c[nH]c4ccccc34)C(=O)NC1=O)cn2CCCN(C)C,23.3 µM (active)
3,CC[C@H](NC(=O)[C@H](C)NC)C(=O)N1C[C@@H](O)C[C@H]1Cc1c(-c2[nH]c3cc(F)ccc3c2C[C@H]2C[C@H](O)CN2C(=O)[C@H](CC)NC(=O)[C@H](C)NC)[nH]c2cc(F)ccc12,2.93 µM (active)
4,COC(=O)Nc1ccc(-c2nc(N3CCOCC3)c3cnn(C4CCN(C(=O)OC)CC4)c3n2)cc1,3.69 µM (active)
5,Cc1ccc(C(=O)N(CCCN)[C@@H](c2nc3cc(Cl)ccc3c(=O)n2Cc2ccccc2)C(C)C)cc1,0.0479 µM (active)
6,CCC[C@H](N[C@@H](C)C(=O)N1[C@@H]2CCCC[C@H]2C[C@H]1C(=O)O)C(=O)OCC,inactive
7,Nc1ncnc2c1ncn2[C@@H]1O[C@H](CO)[C@@H](O)[C@@H]1O,7.37 µM (active)
8,CN(C)CC[C@H](CSc1ccccc1)Nc1ccc(S(=O)(=O)NC(=O)c2ccc(N3CCN(Cc4ccccc4-c4ccc(Cl)cc4)CC3)cc2)cc1[N+](=O)[O-],20.8 µM (active)
9,Cc1ccccc1-n1c(Cn2nc(-c3cccc(O)c3)c3c(N)ncnc32)nc2cccc(C)c2c1=O,inactive
10,CC1(C)OC2CC3C4CC(F)C5=CC(=O)C=CC5(C)C4C(O)CC3(C)[C@]2(C(=O)CO)O1 (stereo not given in full),inactive
11,COC(=O)[C@H](c1ccccc1Cl)N1CCc2sccc2C1,inactive
12,CCOC(=O)[C@H](CCc1ccccc1)N[C@@H](C)C(=O)N1CCCC1C(=O)O (stereo not given in full),7.37 µM (active)
13,COc1cc([C@@H]2c3cc4c(cc3[C@@H](O[C@@H]3O[C@@H]5CO[C@@H](C)O[C@@H]5[C@H](O)[C@@H]3O)[C@H]3COC(=O)[C@H]23)OCO4)cc(OC)c1O,0.657 µM (active)
14,CC[C@]1(O)C[C@H]2CN(CCC3=c4ccccc4=N[C]3[C@@](C(=O)OC)(c3cc4c(cc3OC)N(C)[C@H]3[C@@](O)(C(N)=O)[C@H](O)[C@]5(CC)C=CCN6CC[C@]43[C@@H]65)C2)C1,0.104 µM (active)
15,CO[C@H]1/C=C\O[C@@]2(C)Oc3c(C)c(O)c4c(O)c(c(C=NN5CCN(C6CCCC6)CC5)c(O)c4c3C2=O)NC(=O)C(C)=CC=C[C@H](C)[C@H](O)[C@@H](C)[C@@H](O)[C@@H](C)[C@H](OC(C)=O)[C@H]1C,20.8 µM (active)
16,CC1=C[C@@H]2[C@@H]([C@@H](O)C[C@@]3(C)[C@H]2C[C@@H](C)[C@]3(O)C(=O)CO)[C@@]2(C)Cc3cnn(-c4ccccc4)c3C=C12,10.4 µM (active)
17,C[C@@]1(c2cc(-c3cncnc3)c(F)cc2F)CCSC(N)=N1,8.27 µM (active)
18,CCC[C@H](Nc1nc(-c2ccc(NC(=O)NCC)c(OC)c2)ncc1C)c1cccnc1,0.117 µM (active)
19,CC(C)C[C@@H](C(=O)N[C@H](C(=O)OC1CCCC1)c1ccccc1)[C@H](O)C(=O)NO,23.3 µM (active)
20,CC(C)n1c(C=C[C@H](O)C[C@H](O)CC(=O)O)c(-c2ccc(F)cc2)c2ccccc21,16.5 µM (active)

row,Compound,Potency
1,COc1cc2nccc(Oc3ccc(NC(=O)Nc4cc(C)on4)c(Cl)c3)c2cc1OC,18.5 µM (active)
2,C[C@@]1(C(=O)Nc2ccc(F)nc2)CCCN1c1nc(Nc2cc(C3CC3)[nH]n2)c2cccn2n1,0.233 µM (active)
3,C[C@@H]1[C@H](O)[C@@H](C)C=CC=CC=CC=CC=CC=CC=C[C@H](O[C@@H]2O[C@H](C)[C@H](O)[C@H](N)[C@@H]2O)C[C@@H]2O[C@](O)(C[C@@H](O)C[C@@H](O)[C@H](O)CC[C@@H](O)C[C@@H](O)CC(=O)O[C@H]1C)C[C@H](O)[C@@H]2C(=O)O,11.7 µM (active)
4,CCC(C)SSc1ncc[nH]1 (stereo not given),13.1 µM (active)
5,CCNC(=O)c1noc(-c2cc(C(C)C)c(O)cc2O)c1-c1ccc(CN2CCOCC2)cc1,0.0827 µM (active)
6,O=C(CC12CC3CC(CC(C3)C1)C2)Nc1cccc2nc(NCCNCCO)ccc12,18.5 µM (active)
7,OCCn1cc(-c2ccc3c(c2)CCC3=NO)c(-c2ccncc2)n1,inactive
8,CN[C@@H]1CN(c2ccc3c(=O)c(C(=O)O)cn(-c4nccs4)c3n2)C[C@@H]1OC,1.15 µM (active)
9,C=C1[C@H](n2cnc3c(=O)[nH]c(N)nc32)C[C@H](O)[C@H]1CO,8.27 µM (active)
10,CN(C(Cc1ccc(OS(=O)(=O)c2cccc3cnccc23)cc1)C(=O)N1CCN(c2ccccc2)CC1)S(=O)(=O)c1cccc2cnccc12 (stereo not given),3.69 µM (active)
11,Cc1cnc(-c2cc(N3CCN(C(=O)CCS(C)(=O)=O)CC3)ncc2Cl)c(C)c1,inactive
12,Cc1cccc(-c2[nH]c(C(C)(C)C)nc2-c2ccc3c(c2)OCO3)n1,7.37 µM (active)
13,COc1ccc(-c2ccc3ncc4c(c3c2)n(-c2ccc(N3CCNCC3)c(C(F)(F)F)c2)c(=O)n4C)cn1,0.0329 µM (active)
14,CC1(C)CC(=O)c2c(C(F)(F)F)nn(-c3ccc(C(N)=O)c(NC4CCC(O)CC4)c3)c2C1 (stereo not given),0.165 µM (active)
15,O=C1NC(=O)C(c2cnc3ccccn23)=C1c1cn2c3c(cccc13)CN(C(=O)N1CCOCC1)CC2,4.65 µM (active)
16,C[C@@H]1O[C@@H](O[C@H]2CC[C@@]3(C)[C@H](CC[C@@H]4[C@H]3C[C@@H](O)[C@]3(C)[C@@H](C5=CC(=O)OC5)CC[C@]43O)C2)C[C@H](O)[C@@H]1O[C@H]1C[C@H](O)[C@H](O[C@H]2C[C@H](O)[C@@H](O)[C@@H](C)O2)[C@H](C)O1 (stereo in doubt),0.17 µM (active)
17,CC1=C(CC(=O)O)c2cc(F)ccc2C1=Cc1ccc(S(C)=O)cc1 (stereo not given),inactive
18,CC(C)(C)c1[nH]cnc1C=c1[nH]c(=O)c(=Cc2ccccc2)[nH]c1=O,0.0101 µM (active)
19,COc1cc2c(cc1Cc1cccc(Cl)c1F)c(=O)c(C(=O)O)cn2[C@H](CO)C(C)C,13.1 µM (active)
20,COc1cc(CNC(=O)CCCCC=CC(C)C)ccc1O,3.29 µM (active)
